Bioassay records: PubChem, National Center for Advancing Translational Sciences (NCATS)
TRPV1 ag: activates the human vanilloid receptor TRPV1; TRPV1-expressing cells, Fluo-8 calcium influx, agonist mode; activation, % at 8.33 µM; hit rate 0.19% among 320,000; in the data active means activation above about 80%; inconclusive means between about 30% and that limit; further: 0% is about no effect
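Fluo-8 calcium influx in TRPV1-expressing cells, kinetic read (ex 480/em 520 nm). Compound added and read 3 min for agonist activity, followed by capsaicin at EC20 final and 2 min further read for enhancement.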
TRPML1 inh: human mucolipin-1 channel inhibition. hit rate 0.02% among 390,000. activity change, negative = inhibition, % (test concentration not listed). Q9GZU1. TRPML1-inducible cells, Ca2+ dye fluorescence, FDSS; hits give low values; inhibition of EC80 agonist-evoked calcium signal. AID 624415; in the data active means activity change below about -50%; inconclusive means between about -30% and that limit;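 further: stimulus is agonist 54-4 at its EC80 concentration; on the % scale 0 is the no-effect control and ±100 the full control effect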
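TRPML1-DL cells, Tet-induced overnight (~16 h, 37 °C) at 1,500 cells/well, were loaded with Ca8 no-wash dye plus quencher for 45-90 min at room temperature. Compounds were pinned during FDSS kinetic reading; agonist 54-4 at EC80 (4 uM final) then added.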
TRPML1 ag: human mucolipin-1 channel agonism; activation, % (no concentration beside the values); hit rate 0.12% among 410,000; AID 624414; TRPML1-expressing cells, Ca2+ dye fluorescence, FDSS; Q9GZU1; in the data active means activation above about 50%; inconclusive means mostly about 30% to 49%; further: 0% is about no effect
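Tetracycline-induced TRPML1-DL cells are seeded and incubated overnight before loading with a no-wash Ca2+ dye and quencher. Agonist activity is taken from the 110 s fluorescence read following compound pin-transfer on an FDSS, before EC80 54-4 challenge.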
TRPV1 PAM: potentiators of human vanilloid receptor 1 (TRPV1); Q8NER1; TRPV1-expressing cells, Fluo-8 calcium influx, capsaicin EC20 potentiation; potentiation, % at 8.33 µM; hit rate 0.02% among 320,000; in the data active means potentiation above about 80%; inconclusive means between about 30% and that limit; further: 0% is about no effect
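Cells expressing TRPV1 were dye-loaded with Fluo-8 and read kinetically: 10 s baseline, 3 min after compound (agonist portion), then 2 min after EC20 capsaicin (allosteric enhancer portion). Calcium-bound dye fluorescence at 480/520 nm.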
An asterisk follows results filed as active; u = inconclusive; x = not tested or not shown. An excerpt weighted towards active compounds, which were near 0.31% of everything screened.

SMILES	TRPV1 ag	TRPML1 inh	TRPML1 ag	TRPV1 PAM
O=C(NCc1nc2ccccc2[nH]1)c1cccc(S(=O)(=O)N2CCOCC2)c1	5	8	0	30
CCC(=O)N1CCc2cc(S(=O)(=O)NCCC(=O)NCc3ccc(OC)cc3)ccc21	x	7	-1	x
CCCN(CCC)C(C)C(=O)NCC1(c2ccccc2)CCCC1 (centres undefined)	u	u	107*	-32
Cc1csc2nc(-c3cccc(NC(=O)c4ccc(S(N)(=O)=O)cc4)c3)cn12	x	2	0	x
O=C(CCc1c[nH]c2ccccc12)NCCc1ccc(Cl)cc1	80*	-14	-1	0
COc1ccc(Cl)cc1NC(=O)CN(C)C(=O)c1cc2c(s1)CCCC2	u	11	4	12
COc1ccc(N=Cc2c(O)c3ccccc3oc2=O)cc1	u	24	1	-8
CS(=O)(=O)c1ccc(C(=O)Nc2ccc(N3CCCCC3)cc2)c(Cl)c1	83*	19	2	-5
CCCNC(=S)N1CCN(C(c2ccccc2)c2ccccc2)CC1	u	-4	1	-5
CCc1nc2c(OCc3ccccc3C)cccn2c1N(C)C(=O)C(C)C	x	x	-1	x
Cc1cccc(-n2ncc(C(=O)N3CCN(C4CCCCC4)CC3)c2C2CCN(C(=O)OC(C)(C)C)CC2)c1	x	u	91*	x
O=C(Nc1ccc(N2CCCCCC2)cc1)c1cccc(S(=O)(=O)N2CCOCC2)c1	87*	31	1	-2
Cc1ccc(CC#N)c(-c2c(CC#N)ccc(C)c2C)c1C	x	-16	78*	x
COc1cccc(NC(=O)NCCc2ccc(Cl)cc2)c1	u	0	0	-8
CCc1ccc(NC(=O)c2onc(C)c2Cl)cc1	89*	-4	2	-6
COc1cccc(Cn2c3ccc(NC(=O)Cc4ccccc4C)cc3c(=O)n2C)c1	x	x	-1	x
O=C(Nc1ccccc1C(F)(F)F)N1CC=C(c2c[nH]c3ccccc23)CC1	x	-5	2	x
COc1cccc(CNC(=S)Nc2ccc(Cl)cc2C)c1	81*	34	0	-23
Cc1cccc(-n2nc(C)c(C(=O)N3CCN(c4ccccc4)CC3)c2-n2cccc2)c1	x	-19	71*	x
Cc1cc(C)cc(Nc2ncnc3nc[nH]c23)c1	u	-1	1	-6
COCC(=O)N(C)C[C@H]1Oc2ncc(C#C[C@H](C)O)cc2C(=O)N([C@@H](C)CO)C[C@H]1C	x	-15	0	x
CCOC(=O)[C@H]1[C@H]2COc3ccc(Br)cc3[C@@H]2N2C(=O)c3cc(Br)ccc3NC(=O)[C@@]12C	83*	2	1	25
Cc1cccc(-c2noc(CCCC(=O)Nc3ccc(C(N)=O)cc3)n2)c1	22	20	1	-18
CC(=O)N1CCOc2ccc(S(=O)(=O)N3CCC(C)CC3)cc21	-3	-59*	0	15
CCCCCC1CCC(C(=O)N2CCOCC2)CC1 (centres undefined)	94*	-8	0	0
SMILES	TRPV1 ag	TRPML1 inh	TRPML1 ag	TRPV1 PAM
CN(C)CCCNc1cc(N2CCN(C)CC2)ncn1	x	x	-1	x
Cc1ccc(Cn2c(CO)cnc2SCC(=O)Nc2ccc(C)c(Cl)c2)cc1	15	20	1	-3
CCC(C)Sc1ccc([C@H]2N[C@@](CC(C)C)(C(=O)OC)[C@H]3C(=O)N(CC)C(=O)[C@@H]23)cc1 (some centres undefined)	87*	10	0	2
COc1ccc(C(=O)Nc2cc3c4c(c2)CC(=O)N4CCC3)cc1	1	u	55*	-15
CC(C)(C)c1ccc(C(=O)Nc2ccc(S(N)(=O)=O)cc2)cc1	86*	-3	0	-2
CCOc1ccccc1-c1c2cc(O)c(=O)cc-2oc2cc(O)c(O)cc12	u	-8	110*	-41
CCOc1cc2c(cc1OCC)C(c1ccc(OC)cc1)N(c1ccccc1)C(=O)C2 (centres undefined)	7	-7	1	-2
CC(C)(C)CC(C)(C)N=C1Nc2ccc(Cl)cc2NC12C[C@H]1CCC(=O)N3CC[C@@H](C2)[C@@H]13 (some centres undefined)	x	x	-1	x
CCc1ccc(Nc2nnc(SC(C)C(=O)NC3CC3)s2)cc1 (centres undefined)	x	-14	1	x
CCc1ccc(OCCCC(=O)NCc2ccccc2)cc1	83*	-21	0	-12
COc1cc2c(NC3CCN(C)CC3)nc(N3CCCN(C)CC3)nc2cc1OCC1CCCCN1 (centres undefined)	x	x	0	x
COc1ccc(C2Nc3ccccc3C(=O)N2c2ccc(F)cc2)cc1COc1ccc(NC(C)=O)cc1 (centres undefined)	x	x	-1	x
N#Cc1cc(C(=O)c2ccccc2O)cn(-c2nccs2)c1=O	87*	-23	64*	-17
Cc1cccc(C)c1N1CCN(C(=O)N2CCOCC2)CC1	80*	-4	0	-20
CCN1CCc2c(sc(NC(=O)c3ccc(S(=O)(=O)N(C)c4ccccc4)cc3)c2C(=O)NC)C1	u	0	61*	13
O=C(Nc1ccc(Cl)c(Cl)c1)C1=Cc2ccccc2OC1	88*	0	1	5
Cc1ccc(NC(=O)c2cc3c(s2)CCCC3)cc1	84*	0	1	-12
Cc1ccc(-n2c(=O)c3c4c(sc3n(CC(=O)Nc3cccc(Cl)c3)c2=O)CCCCC4)cc1C	x	19	0	x
CC(=O)Oc1ccc2c(c1)Oc1cc(OC(C)=O)ccc1C21OC(=O)c2ccccc21	140*	-21	113*	12
O=C(c1cccs1)N1CCCc2cc(NS(=O)(=O)c3ccc(F)cc3)ccc21	x	2	-1	x
CCN(CC)S(=O)(=O)c1cc(NC(=O)c2ccc(Br)s2)ccc1C	83*	17	0	-12
O=C(Cc1ccccc1)NCCSC1CCCCC1	94*	6	1	-17
Cn1c(=O)c(NCCc2ccccc2)c2c3c(cccc31)C(=O)c1ccccc1-2	92*	-11	104*	23
COc1cc(C(=O)Nc2ccc3nc(SCc4ccc(C)cc4)sc3c2)cc(OC)c1OC	x	5	0	x
O=S(=O)(NCCc1nnc2ccc(SCc3ccc(C(F)(F)F)cc3)nn12)c1ccccc1	x	-5	0	x
SMILES	TRPV1 ag	TRPML1 inh	TRPML1 ag	TRPV1 PAM
Cn1c(NCc2ccccc2O)nc2ccccc21	-1	3	0	6
Cc1ncsc1CCC(=O)N1CCCC(Nc2ccc(C(C)C)cc2)C1 (centres undefined)	84*	63	0	0
Cc1cc(C)c(C(=O)N2CCCC(Nc3ccc(C)c(C)c3)C2)o1 (centres undefined)	97*	-8	-1	5
Cn1nccc1C(=O)NC1CCCc2c1cnn2-c1ccc(C(C)(C)C)cc1 (centres undefined)	81*	34	0	4
CN(C)c1nc(N)c(C#N)c(C#N)c1C#N	x	-5	0	x
Cc1ccc(Nc2ncnc3c2oc2ccccc23)cc1	93*	-6	2	-6
Cc1cccc(N2CCN(c3ncnc4c3c(-c3ccccc3)cn4-c3ccccc3)CC2C)c1 (centres undefined)	x	-26	51*	x
NC(=O)C1CCN(C(=O)CCSCc2ccccc2)CC1	u	2	0	-16
CC(C)CC(c1nnnn1Cc1cccs1)N1CCN(c2nc3ccccc3s2)CC1 (centres undefined)	1	-11	74*	-5
Cc1cccc2c(/C=C/c3ccc(N(C)C)cc3)ccnc12	x	x	7	x
